AF4-AF9 inh – MLL-AF4/AF9 protein interaction inhibition. P42568. AlphaScreen, biotin-AF4 peptide binding to FLAG-AF9. inhibition, % at 10 µM. 0.47% of 350,000 active;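 active = every replicate reaching a set inhibition limit, whatever the replicate mean, cut at about 25% in these data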;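 also: 0% = plate neutral control median and 100% = total signal loss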
INS-1E GSIS act – primary screen for activators of insulin secretion dependent on glucose, INS-1E cells, GLuc reporter luminescence; INS-1E GLuc reporter insulin secretion, 2-3 h; activation, % at 16.6 µM; 0.61% of 370,000 active; AID 743287;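 active = lowest replicate activation of at least 40%, so every replicate reaches that level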;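 also: 0% = median of neutral control wells and 100% = median of IBMX positive control wells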
PGC1a acetyl inh – PGC1a acetylation modulation, inhibitor mode. U2OS PGC1a acetylation, AlphaScreen anti-acetyl-lysine; with virally co-expressed GCN5 acetyltransferase. inhibition, % at 15.6 µM. 0.17% of 350,000 active. AID 651687;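 active = every replicate shows inhibition of at least 40%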;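 also: 0% = neutral control wells and 100% = positive control wells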
RAD52 inh – blocks human RAD52 DNA annealing; P43351; recombinant RAD52 DNA annealing, FRET fluorescence; inhibition, % at 18.7 µM; 0.46% of 360,000 active; AID 651710;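 active = every replicate showing at least 50% inhibition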
RAD54 inh – RAD54 (human) branch migration inhibition; Q92698; RAD54 Holliday junction branch migration, FAM/BHQ fluorescence; inhibition, % at 10.4 µM; 0.14% of 360,000 active;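 active = mean normalized replicate activity at least 40 and at least half of replicates scoring 40 or more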;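 also: 0% = median of neutral control wells and 100% = median of positive control wells; inhibitors cause a drop in the FAM fluorescence signal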
Target sequence (Q92698 whole entry, looked up): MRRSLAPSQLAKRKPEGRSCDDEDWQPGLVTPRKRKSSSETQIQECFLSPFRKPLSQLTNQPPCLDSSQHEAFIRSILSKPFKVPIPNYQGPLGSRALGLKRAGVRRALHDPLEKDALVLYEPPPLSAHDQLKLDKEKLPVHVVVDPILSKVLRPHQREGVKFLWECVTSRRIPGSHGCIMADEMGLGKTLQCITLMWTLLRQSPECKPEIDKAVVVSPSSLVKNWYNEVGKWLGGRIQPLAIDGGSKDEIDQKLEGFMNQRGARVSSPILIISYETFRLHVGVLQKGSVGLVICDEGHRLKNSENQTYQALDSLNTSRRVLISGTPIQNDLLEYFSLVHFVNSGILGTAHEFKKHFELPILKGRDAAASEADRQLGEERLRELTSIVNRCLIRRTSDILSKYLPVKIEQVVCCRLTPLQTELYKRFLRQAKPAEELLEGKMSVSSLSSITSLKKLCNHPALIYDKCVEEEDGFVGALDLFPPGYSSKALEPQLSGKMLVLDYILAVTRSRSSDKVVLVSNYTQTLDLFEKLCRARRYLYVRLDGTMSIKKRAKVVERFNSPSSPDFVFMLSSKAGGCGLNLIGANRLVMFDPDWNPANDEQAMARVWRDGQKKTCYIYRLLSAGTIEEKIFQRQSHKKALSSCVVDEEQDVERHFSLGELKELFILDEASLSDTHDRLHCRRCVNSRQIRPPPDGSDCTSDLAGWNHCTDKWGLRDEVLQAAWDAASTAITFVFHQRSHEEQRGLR
ERAP1 inh – inhibitors of human ERAP1 aminopeptidase; AID 652197; 0.15% of 340,000 active; inhibition, % at 10.7 µM; recombinant ERAP1, Leu-AMC fluorescence, 60 min; Q9NZ08;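 active = mean replicate inhibition of at least 30%, or all replicates individually reaching that 30% level; inactive = mean below 30% and not every replicate reaching it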;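 also: 0% = neutral control wells and 100% = L-leucinethiol positive control wells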
* marks the source's active call; other numbers are inactive results; ! = not active in a repeat. Hits are enriched below; roughly 1.4% of the tested compounds scored in any of these assays.

`CCC(=O)Nc1ccc2c(c1)C(=O)N(C)C[C@H](OC)[C@@H](C)CN(C(=O)c1ccccn1)[C@@H](C)CO2` gave AF4-AF9 inh 26*, INS-1E GSIS act -2, PGC1a acetyl inh -12, RAD52 inh -19, RAD54 inh -5 and ERAP1 inh 2.
For CN1C(=O)/C(=C\c2ccncc2)SC1=Nc1ccccc1 the results were INS-1E GSIS act 67*.
`Cc1cc(NC(=O)COC(=O)CCS(=O)(=O)c2cc(Cl)ccc2Cl)no1` gave AF4-AF9 inh -2, INS-1E GSIS act 41*, PGC1a acetyl inh -6, RAD52 inh 5, RAD54 inh -1 and ERAP1 inh -4.
CN(C)c1ccc(N=Cc2nc(-c3ccccc3)oc2O)cc1 was read as PGC1a acetyl inh -6.
Screening CCC(=O)N1C[C@H](C)[C@@H](OC)CN(C)C(=O)c2ccc(NC(=O)Nc3ccc(Cl)cc3)cc2OC[C@@H]1C returned AF4-AF9 inh 4, INS-1E GSIS act -24, PGC1a acetyl inh 2, RAD52 inh -4 and ERAP1 inh 3.
Screening O=C(C[C@H]1C=C[C@@H](NC(=O)Nc2ccc3c(c2)OCO3)[C@@H](CO)O1)NCc1ccccc1 returned INS-1E GSIS act -3.
`Oc1ccc(Br)cc1C=Nc1ccc(Cl)cc1` gave AF4-AF9 inh -2, INS-1E GSIS act 26, RAD52 inh -7 and ERAP1 inh -2.
Screening CCNC(=S)NCc1ccc(F)cc1 returned AF4-AF9 inh -7, INS-1E GSIS act -28, PGC1a acetyl inh -1, RAD52 inh -10, RAD54 inh -3 and ERAP1 inh 6.
OC(CNCCc1ccc(C(F)(F)F)cc1)COC(c1ccccc1)c1ccccc1 (stereo not drawn) was read as AF4-AF9 inh 3, INS-1E GSIS act 365*, PGC1a acetyl inh 32, RAD52 inh 11, RAD54 inh 7 and ERAP1 inh 1.
`C[C@H](CO)N1C[C@H](C)[C@@H](CN(C)Cc2ccccc2)OCCCC[C@H](C)Oc2ccc(NS(=O)(=O)c3ccc(Cl)cc3)cc2C1=O` gave AF4-AF9 inh 4, INS-1E GSIS act -19, PGC1a acetyl inh 2, RAD52 inh 35, RAD54 inh 7 and ERAP1 inh -1.
For O=C(C1CCCCC1)N1C[C@@H]2N[C@H](C1)C2c1ccc(-c2ccccc2F)cc1 (stereo partly drawn) the results were AF4-AF9 inh -7, INS-1E GSIS act -9, PGC1a acetyl inh -8, RAD52 inh 57*! and ERAP1 inh -2.
CCn1c(O)c(/C=N/N=C/c2ccc(OC)cc2)c2cc(C3=NNC(=O)CC3)ccc21 was read as AF4-AF9 inh -15, INS-1E GSIS act 65*, PGC1a acetyl inh -5, RAD52 inh -118, RAD54 inh -11 and ERAP1 inh 5.
C[C@@H]1CN([C@H](C)CO)C(=O)c2c(c3ccccc3n2C)-c2ccccc2CO[C@@H]1CN(C)C(=O)[C@H](Cc1ccccc1)N(C)C was read as AF4-AF9 inh 7, INS-1E GSIS act 16, PGC1a acetyl inh -2, RAD52 inh 51*, RAD54 inh 1 and ERAP1 inh 2.
COc1ccc(NC(=O)N[C@@H]2CC[C@H](CCn3cc(-c4ccccc4F)nn3)O[C@H]2CO)cc1 was read as AF4-AF9 inh 0, INS-1E GSIS act 8, PGC1a acetyl inh 62*, RAD52 inh -5, RAD54 inh 0 and ERAP1 inh 3.
For COc1ccccc1NC(=O)N1CC[C@@H]2[C@H]1c1cc(-c3ccccc3)ccc1N(C)[C@@H]2CO the results were AF4-AF9 inh 0, INS-1E GSIS act 7, PGC1a acetyl inh -3, RAD52 inh 52*, RAD54 inh 17 and ERAP1 inh 2.
`COc1ccc(CCNC(=O)CSc2ccccn2)cc1OC` gave AF4-AF9 inh -1, INS-1E GSIS act 11, RAD52 inh -4 and ERAP1 inh 5.
Screening COc1ccc2c3c(n(C)c2c1)[C@H](CO)N(C(C)=O)CC31CN(Cc2cccnc2)C1 returned INS-1E GSIS act 9.
Screening CC(=O)c1cccc(-c2cnc3c(NC=O)cc(-c4ccc(F)cc4)cn23)c1 returned AF4-AF9 inh -6, INS-1E GSIS act -8, PGC1a acetyl inh 3, RAD52 inh -41, RAD54 inh 1 and ERAP1 inh 2.
For Cc1cc(OC(=O)c2ccccc2Cl)c([N+](=O)[O-])c(=O)[nH]1 the results were AF4-AF9 inh -15, INS-1E GSIS act -1, PGC1a acetyl inh -8, RAD52 inh -10, RAD54 inh -9 and ERAP1 inh -3.
For C[C@H](CO)N1C[C@H](C)[C@@H](CN(C)C(=O)CC2CC2)Oc2cc(C#CC(C)(C)O)ccc2S1(=O)=O the results were AF4-AF9 inh -3, INS-1E GSIS act 44*, PGC1a acetyl inh -22, RAD52 inh 2, RAD54 inh 1 and ERAP1 inh 3.
Screening CCOC(=O)CC1(C)OCC(C[N+]2(C)CCCCC2)O1 (stereo not drawn) returned AF4-AF9 inh -3, INS-1E GSIS act 15, RAD52 inh -1 and ERAP1 inh 96*.
Screening NC(=S)N=Nc1c(O)[nH]c2ccc(F)cc12 returned AF4-AF9 inh 7, INS-1E GSIS act -3, RAD52 inh -15 and ERAP1 inh -1.
For O=C(NCc1ccccn1)[C@H]1[C@H](CO)[C@H]2Cn3c(cccc3=O)[C@@H]1N2CC1CCCCC1 the results were AF4-AF9 inh 0, INS-1E GSIS act -3, PGC1a acetyl inh -12, RAD52 inh 51*, RAD54 inh 10 and ERAP1 inh -1.
For COC(=O)c1sccc1NC(=S)N1CCN(C)CC1 the results were AF4-AF9 inh -5, INS-1E GSIS act 42* and RAD52 inh -6.
`O=C(CN1CCOCC1)N/N=C/c1ccc(-c2ccc(C(=O)O)cc2)o1` gave AF4-AF9 inh 3, INS-1E GSIS act -1, PGC1a acetyl inh 15, RAD52 inh -12 and ERAP1 inh 93*.
Screening Fc1ccc(-c2csc3nnc(SCc4cccnc4)n23)cc1 returned AF4-AF9 inh -3, INS-1E GSIS act 56*, PGC1a acetyl inh -28, RAD52 inh -11, RAD54 inh -9 and ERAP1 inh -5.
`O=[N+]([O-])c1ccc(COc2ccccc2CN2CCCCC2)cc1` gave AF4-AF9 inh -1, INS-1E GSIS act 0, PGC1a acetyl inh -7, RAD52 inh 1 and RAD54 inh 1.
`CN1C(=O)c2cc(NC(=O)Nc3ccc(Cl)cc3)ccc2OC[C@H]2O[C@@H](CC(=O)NCCN3CCCCC3)CC[C@H]21` gave AF4-AF9 inh 6, INS-1E GSIS act 2, PGC1a acetyl inh -2, RAD52 inh 41, RAD54 inh 15 and ERAP1 inh 2.
COc1ccc(C(=O)Nc2nnc(-c3ccco3)s2)cc1 was read as INS-1E GSIS act 52*, PGC1a acetyl inh -8 and RAD54 inh 4.
Screening O=C(COC(=O)C1CC1)NC(=O)c1ccccc1 returned AF4-AF9 inh -1, INS-1E GSIS act 3, PGC1a acetyl inh -2, RAD52 inh 3, RAD54 inh 4 and ERAP1 inh -2.
COc1ccccc1/C=N/Nc1cc(N(C)C)nc(N(C)C)n1 was read as AF4-AF9 inh 29*, INS-1E GSIS act 5, RAD52 inh -4 and ERAP1 inh -2.
